Among the data in PubChem BioAssay (EPA / NIEHS) are outcome and AC50 values, retold here.

Read-out in assay [1]: ABC Transporter (ABCB1), ABCB1 (gene 5243)
As to the kind of experiment: CLD_ABCB1_6hr: CellzDirect (CLD) Gene Expression Assay for ABC Transporter (ABCB1) at 6 hours (AID 2283659).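 Also: hits raise ABCB1 transcript above the DMSO vehicle baseline.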 The method in brief: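 Primary human hepatocytes (two donor preparations) dosed daily for two days with chemicals at multiple concentrations, 0.2% DMSO vehicle; harvested 6 h post-dose. ABCB1 mRNA induction quantified by qNPA chemiluminescence; gain-of-signal fitted versus DMSO.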

Read-out in assay [2]: Broad substrate specificity ATP-binding cassette transporter ABCG2 (Homo sapiens) (UniProt Q9UNQ0)
Kind of assay: CLD_ABCG2_6hr: CellzDirect (CLD) Gene Expression Assay for ABC Transporter (ABCG2) at 6 hours (AID 2283660). The gist of the method: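 Primary human hepatocytes dosed daily with chemicals at multiple concentrations (0.2% DMSO vehicle), harvested 6 h after dosing. ABCG2 mRNA induction read by quantitative nuclease protection assay (qNPA) chemiluminescence; gain of signal fitted against DMSO baseline.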

Read-out in assay [3]: xenobiotic metabolism (CYP1A2), CYP1A2 (gene 1544)
Kind of assay: CLD_CYP1A2_6hr: CellzDirect (CLD) Gene Expression Assay for xenobiotic metabolism (CYP1A2) at 6 hours (AID 2283663).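 As to AC50: potency is for induction meaning a rise in mRNA above DMSO.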 The gist of the method:
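Primary human hepatocytes from two donor preparations, dosed daily with multiple concentrations in 0.2% DMSO and harvested at 6 h. CYP1A2 mRNA induction measured by chemiluminescent qNPA, gain of signal fitted against DMSO; cytotoxicity flagged morphologically.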

Read-out in assay [4]: xenobiotic metabolism (CYP2C9), CYP2C9 (gene 1559)
As to the kind of experiment: CLD_CYP2C9_6hr: CellzDirect (CLD) Gene Expression Assay for xenobiotic metabolism (CYP2C9) at 6 hours (AID 2283664). The method in brief:
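Primary human hepatocytes dosed daily with test chemicals at multiple concentrations; harvested at 6 h. CYP2C9 mRNA induction measured by qNPA chemiluminescence. Gain of signal fitted against 0.2% DMSO vehicle; cytotoxicity annotated from phase-contrast morphology.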

A short description of assay [5]: Tanguay_ZF_120hpf_TR_legacy: (Legacy) Oregon State University Tanguay Lab 120 Hour Post-fertilization zebrafish Assay for Touch Response (AID 2283667). The gist of the method: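 Tropical 5D wild-type zebrafish embryos statically exposed to 120 hpf at 28°C, sealed and dark-covered, 0.64% DMSO final; touch response scored as present/absent by brightfield microscopy at 120 hpf. Trimethyltin chloride 5 uM positive control; dead embryos not scored.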

Read-out in assay [6]: xenobiotic metabolism (CYP1A1), CYP1A1 (gene 1543)
Kind of assay: CLD_CYP1A1_6hr: CellzDirect (CLD) Gene Expression Assay for xenobiotic metabolism (CYP1A1) at 6 hours (AID 2283661).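 As to AC50: potency for transcript induction above DMSO vehicle baseline.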 The gist of the method:
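Primary human hepatocytes from two donors, compound versus 0.2% DMSO vehicle. CYP1A1 mRNA measured 6 h after dosing by quantitative nuclease protection assay with chemiluminescent read-out; induction fitted relative to DMSO, cytotoxicity flagged by microscopy.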

Assay [7] deals with Thyroperoxidase (TPO), gene 54314. Kind of assay: CCTE_Simmons_AUR_rTPO: CCTE's Amplex UltraRed Assay for Thyroperoxidase (TPO) Inhibition, Simmons Lab (AID 2283662).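 As to AC50: potency for loss of signal meaning inhibition of peroxidase activity.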 The gist of the method:
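Rat thyroid microsomes (5 ug protein) with 25 uM Amplex UltraRed and 300 uM H2O2 in 200 mM phosphate buffer, 30 min at 37C in dark; fluorescence 544/590 nm. Eight concentrations, 5 nM–87.5 uM final, 0.5% DMSO, triplicate biological replicates.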

Assay [8] can be described thus: CCTE_Simmons_CellTiterGLO_HEK293T: Viability Assessment in CCTE's Assays for Thyroperoxidase (TPO) Inhibition, Simmons Lab (AID 2283665).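 As to AC50: cells exposed to compound for 24 h before readout; actives reduce ATP signal below DMSO vehicle meaning cytotoxicity.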 The method in brief: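 HEK293T cells in DMEM with 1% FBS were dosed with 8 concentrations (5 nM–87.5 uM final, 0.5% DMSO) for 24 hr at 37C; ATP content was read by CellTiter-Glo luminescence, loss-of-signal versus DMSO, three biological replicates.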
On the technique in general: Cellular ATP, detected with luciferase, serves as a proxy for viable cell number.

Read-out in assay [9]: organic anion transporter (SLCO1B1), SLCO1B1 (gene 10599)
Kind of assay: CLD_SLCO1B1_6hr: CellzDirect (CLD) Gene Expression Assay for organic anion transporter (SLCO1B1) at 6 hours (AID 2283668).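 Also: active means mRNA induction above DMSO baseline.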 The gist of the method: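 Primary human hepatocytes dosed daily with test chemicals (multiple concentrations) in 0.2% DMSO vehicle; harvested at 6 h. SLCO1B1 mRNA quantified by qNPA chemiluminescence, fitted as gain-of-signal versus DMSO; cytotoxicity from phase-contrast morphology flagged alongside.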

Read-out in assay [10]: alkyl and aryl transferase (GSTA2), GSTA2 (gene 2939)
As to the kind of experiment: CLD_GSTA2_6hr: CellzDirect (CLD) Gene Expression Assay for alkyl and aryl transferase (GSTA2) at 6 hours (AID 2283666). The gist of the method:
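Primary human hepatocytes from two donor preparations were dosed daily with fresh compound at multiple concentrations, 0.2% DMSO vehicle. GSTA2 mRNA was measured at 6 hours by qNPA chemiluminescence; induction fitted relative to DMSO, with cytotoxicity flagged morphologically.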

Values joined by “and” are separate entries in the source; they are usually repeats but may differ in a detail not shown here. Identical values can stand only once. Results filed as inconclusive are left out. A structure can be active in one record and inactive in another. Active and inactive are the calls of the source. The calls were made as follows: active = hit-call score of the fitted dose curve at least 0.9, where 1 is the maximum; inconclusive = response in the unintended direction; inactive = score below 0.9.

Chain of Broad substrate specificity ATP-binding cassette transporter ABCG2 (Homo sapiens) (Q9UNQ0 whole entry, looked up): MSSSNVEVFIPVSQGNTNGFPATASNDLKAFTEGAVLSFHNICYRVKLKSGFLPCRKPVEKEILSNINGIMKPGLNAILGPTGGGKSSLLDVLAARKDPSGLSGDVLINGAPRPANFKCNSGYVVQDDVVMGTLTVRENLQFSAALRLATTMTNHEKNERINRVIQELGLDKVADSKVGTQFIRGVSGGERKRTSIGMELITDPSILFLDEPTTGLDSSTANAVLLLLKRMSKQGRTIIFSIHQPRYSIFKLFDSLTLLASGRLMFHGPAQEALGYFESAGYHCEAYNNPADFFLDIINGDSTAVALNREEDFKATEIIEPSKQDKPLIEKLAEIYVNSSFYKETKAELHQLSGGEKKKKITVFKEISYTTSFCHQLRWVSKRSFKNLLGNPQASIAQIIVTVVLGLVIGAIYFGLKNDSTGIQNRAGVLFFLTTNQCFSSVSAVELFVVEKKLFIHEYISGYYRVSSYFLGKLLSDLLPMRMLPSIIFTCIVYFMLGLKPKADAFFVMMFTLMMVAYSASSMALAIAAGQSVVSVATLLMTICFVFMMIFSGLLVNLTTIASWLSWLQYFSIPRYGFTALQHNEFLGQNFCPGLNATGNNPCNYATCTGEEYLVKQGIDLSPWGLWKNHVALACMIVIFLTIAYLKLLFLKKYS

Take `COc1cccc(C(=O)NN(C(=O)c2cc(C)cc(C)c2)C(C)(C)C)c1C`: the call in assay [1], in assay [2], in assay [3], in assay [4] and in assay [5] was inactive.
As a reminder, the AC50 is the concentration giving half of the maximal activity seen. On to `CSC1=N[C@@](C)(c2ccccc2)C(=O)N1Nc1ccccc1`, for which the result in [1], in assay [3], in assay [4], in assay [8] and in assay [5] was inactive. The AC50 in assay [6] is 0.00477 µM (active); in [7], 25.7 µM (active).
For the compound `CN(C)C(=O)Nc1cccc(C(F)(F)F)c1`, the outcome in [1], in assay [2], in [3] and in assay [5] was inactive.
Regarding `CCOP(=S)(OCC)Oc1cc(C)nc(C(C)C)n1`, the compound was classed as inactive in assay [2], in [5] and in assay [9]. Besides, the results for the AC50 in assay [7], in assay [3] and in assay [8] were 14.4 µM (active), 0.589 µM (active) and 83.2 µM (active), respectively.
Turning to `CCOP(=O)(SC(C)CC)N1CCSC1=O` (stereo unspecified), the compound was called inactive in assay [2], in assay [8], in assay [5] and in [9]. Further, in assay [7], the AC50 is 43.8 µM (active).
For the compound `CNC(=O)Oc1cccc2c1OC(C)(C)O2`, the call in assay [1] and in [5] was inactive. Moreover, in assay [3], the AC50 is 3.97 µM (active).
Take `CNC(=O)ON=C(C)SC`: the call in [2] and in [3] was inactive.
For the compound `C#CCC1=C(C)C(OC(=O)C2C(C=C(C)C)C2(C)C)CC1=O` (stereo unspecified), the compound was classed as inactive in [2], in assay [3], in assay [5] and in assay [9]. Also, the AC50 in [7] is 40.2 µM (active).
For `CON=C(C(=O)OC)c1ccccc1CON=C(C)c1cccc(C(F)(F)F)c1`, the compound was classed as inactive in assay [2], in [6], in assay [4], in assay [5] and in [9].
With `CCC(=O)Nc1ccc(Cl)c(Cl)c1`, the result in assay [1], in assay [8] and in assay [5] was inactive. Besides, the AC50 is 36 µM (active) in assay [7] and 8.75 µM (active) in assay [3].
Consider `CCCSP(=O)(OCC)SCCC`, for which the call in [2], in assay [3], in assay [4], in assay [8] and in assay [9] was inactive. Also, the AC50 is 1.9 µM (active) in [6] and 19.4 µM (active) in [7].
Consider `Cc1nn(-c2cc(NS(C)(=O)=O)c(Cl)cc2Cl)c(=O)n1C(F)F`, for which the compound was called inactive in [1], in assay [2], in assay [3], in [5] and in assay [9].
Consider `CN(C)[C@@H]1C(=O)C(C(N)=O)=C(O)[C@@]2(O)C(=O)C3=C(O)c4c(O)cccc4[C@@](C)(O)[C@H]3[C@H](O)[C@@H]12`, for which the compound was classed as inactive in assay [2], in assay [6], in [3], in [8] and in assay [5]. The AC50 in assay [7] was 17.5 µM (active) and 10.5 µM (active) and 15.5 µM (active); in assay [8] it was 5.47 µM (active) and 53.8 µM (active).
As for `CCOP(=S)(OCC)Oc1ccc2c(C)c(Cl)c(=O)oc2c1`, the result in [1], in assay [2], in assay [6], in assay [4], in assay [8] and in [5] was inactive. For the same compound, the AC50 in [7] was 38.5 µM (active).
Take `CCOP(=S)(OCC)Oc1ccc([N+](=O)[O-])cc1`: the result in assay [1] and in assay [8] was inactive. Moreover, the AC50 in assay [7] is 15.5 µM (active); in [3], 2.19 µM (active).
Take `Nc1nc(N)nc(NC2CC2)n1`: the result in [1], in [4] and in assay [5] was inactive.
With `CCOP(=S)(Oc1cnc(C(C)(C)C)nc1)OC(C)C` (stereo unspecified), the outcome in assay [2], in assay [3], in assay [5] and in assay [9] was inactive. Also, the half-maximal activity concentration (AC50) in assay [7] is 36.2 µM (active); in [8], 31.4 µM (active).
Regarding `CCc1cnc(C2=NC(C)(C(C)C)C(=O)N2)c(C(=O)O)c1` (stereo unspecified), the outcome in [1], in [5] and in assay [9] was inactive.
`CCCSP(=O)(OCC)Oc1ccc(Br)cc1Cl` (stereo unspecified): the outcome in assay [2], in assay [3], in assay [5] and in [9] was inactive. The AC50 is 15.6 µM (active) in [7] and 41.5 µM (active) in assay [8].
Regarding `CC1(C(=O)Nc2ccc(O)c(Cl)c2Cl)CCCCC1`, the outcome in assay [2], in [7] and in assay [5] was inactive. Also, the AC50 in [8] was 82.2 µM (active).
In the case of `CSc1nc(NC(C)C)nc(NC(C)C)n1`, the call in assay [1], in assay [2], in assay [3], in assay [4], in assay [10] and in [5] was inactive. Moreover, the call in assay [9] was inactive. Moreover, the AC50 in [6] was 3.97 µM (active).
For the compound `O=c1ccc(=O)[nH][nH]1`, the compound was called inactive in [1], in [2], in assay [7], in assay [3], in assay [4] and in assay [8]. In addition, the call in [5] and in assay [9] was inactive.
As for `CC(C1CC1)C(O)(Cn1cncn1)c1ccc(Cl)cc1` (stereo unspecified), the outcome in assay [1], in [2], in assay [4] and in [5] was inactive. For the same compound, the AC50 in assay [3] is 0.00638 µM (active).
On to `S=C1NCCN1`, for which the compound was classed as inactive in [1], in assay [2], in assay [8], in [5] and in assay [9]. In addition, in assay [7], the AC50 is 6.05 µM (active).
As to `CCOC(=O)COc1cc(-c2nn(C)c(OC(F)F)c2Cl)c(F)cc1Cl`, the compound was called inactive in [1], in assay [6], in assay [3], in assay [4] and in [5].
In the case of `CCCCN(CC)c1c([N+](=O)[O-])cc(C(F)(F)F)cc1[N+](=O)[O-]`, the result in assay [2], in assay [6], in assay [3] and in assay [5] was inactive.
Regarding `COP(=O)(OC)SCn1c(=O)oc2cc(Cl)cnc21`, the compound was called inactive in assay [2], in assay [3], in assay [4], in [8] and in assay [5]. Also, the AC50 in [7] is 7.84 µM (active).
As to `CCc1cccc(C)c1N(C(=O)CCl)C(C)COC` (stereo unspecified), the compound was called inactive in assay [1], in assay [2], in [3], in assay [10] and in assay [5].
As to `Cc1cc(C2CC2)nc(Nc2ccccc2)n1`, the result in assay [2] was inactive. The AC50 in assay [3] is 1.99 µM (active).
For the compound `N#CSCSC#N`, the compound was classed as inactive in assay [1], in [2], in assay [3], in [4], in assay [10] and in [9]. The results for the AC50 in [7] and in assay [8] were 2.75 µM (active) and 9.47 µM (active), respectively.
Turning to `COP(=O)(NC(C)=O)SC` (stereo unspecified), the outcome in [2], in assay [3], in assay [4], in assay [8], in assay [5] and in assay [9] was inactive. The AC50 in assay [7] is 31.8 µM (active).
With `CCCOCC(=Nc1ccc(Cl)cc1C(F)(F)F)n1ccnc1`, the outcome in assay [2], in assay [7], in assay [5] and in assay [9] was inactive. Also, the AC50 in assay [6] was 1.9 µM (active); in [3], 1.89 µM (active); in assay [8], 21.3 µM (active).
Consider `CCC(=NOC/C=C/Cl)C1=C(O)CC(C2CCOCC2)CC1=O` (stereo unspecified), for which the result in assay [2], in assay [7], in assay [3], in [8] and in assay [9] was inactive.
With `CN(C)NC(=O)CCC(=O)O`, the compound was called inactive in [1], in assay [2], in assay [3] and in [5].
As to `C[Si](Cn1cncn1)(c1ccc(F)cc1)c1ccc(F)cc1`, the call in assay [2], in assay [3] and in assay [9] was inactive. Besides, in [6], the AC50 was 20 µM (active).
As for `FC(F)C(F)(F)OCC(Cn1cncn1)c1ccc(Cl)cc1Cl` (stereo unspecified), in assay [6], the AC50 is 2.47 µM (active).
Consider `CCC(CC)Nc1c([N+](=O)[O-])cc(C)c(C)c1[N+](=O)[O-]`, for which the call in [6] was inactive.
For `CNC(=O)ON=C(SC)C(=O)N(C)C`, the compound was classed as inactive in assay [10].
